In article PMC9911399, “Two distinct binding modes provide the RNA-binding protein RbFox with extraordinary sequence specificity” one finds binding signal data, which are given here for 20 molecules.

The chains are these.
T1: RBFOX1 RRM RbFoxmut (Fox-RRM*) (Homo sapiens, UniProt Q9NWB1 109-208, R118D;E147R;N151S;E152T)
T1 sequence: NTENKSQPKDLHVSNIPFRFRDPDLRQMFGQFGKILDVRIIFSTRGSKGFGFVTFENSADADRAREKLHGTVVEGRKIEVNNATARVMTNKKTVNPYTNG

B1: UCCAGUA (DNA:RNA)
RNA: GGGAGACCGGAAUUCAGAUUGUCCUCCAGUAUUAAAUCCCGUCGUAGCCACCA
DNA 1: CAATCTGAATTCCGGTCTCCC
DNA 2: TGGTGGCTACGACGGGATT
B2: GACCGUC (DNA:RNA)
RNA: B1 RNA with U25G, C26A, A28C, A31C
DNA 1: CAATCTGAATTCCGGTCTCCC
DNA 2: TGGTGGCTACGACGGGATT
B3: GAAUGUC (DNA:RNA)
RNA: B1 RNA with U25G, C26A, C27A, A28U, A31C
DNA 1: CAATCTGAATTCCGGTCTCCC
DNA 2: TGGTGGCTACGACGGGATT
B4: GAAAAUG (DNA:RNA)
RNA: B1 RNA with U25G, C26A, C27A, G29A, A31G
DNA 1: CAATCTGAATTCCGGTCTCCC
DNA 2: TGGTGGCTACGACGGGATT
B5: AAAGCCU (DNA:RNA)
RNA: GGGAGACCGGAAUUCAGAUUGUCCAAAGCCUUUAAAUCCCGUCGUAGCCACCA
DNA 1: CAATCTGAATTCCGGTCTCCC
DNA 2: TGGTGGCTACGACGGGATT
B6: CUAUCCC (DNA:RNA)
RNA: B5 RNA with A25C, A26U, G28U, U31C
DNA 1: CAATCTGAATTCCGGTCTCCC
DNA 2: TGGTGGCTACGACGGGATT
B7: GAAGAAU (DNA:RNA)
RNA: B5 RNA with A25G, C29A, C30A
DNA 1: CAATCTGAATTCCGGTCTCCC
DNA 2: TGGTGGCTACGACGGGATT
B8: GUCCCGG (DNA:RNA)
RNA: B5 RNA with A25G, A26U, A27C, G28C, C30G, U31G
DNA 1: CAATCTGAATTCCGGTCTCCC
DNA 2: TGGTGGCTACGACGGGATT
B9: GUUCGGG (DNA:RNA)
RNA: B1 RNA with U25G, C26U, C27U, A28C, U30G, A31G
DNA 1: CAATCTGAATTCCGGTCTCCC
DNA 2: TGGTGGCTACGACGGGATT
B10: CGUUAUG (DNA:RNA)
RNA: B1 RNA with U25C, C26G, C27U, A28U, G29A, A31G
DNA 1: CAATCTGAATTCCGGTCTCCC
DNA 2: TGGTGGCTACGACGGGATT
B11: GGUUAUG (DNA:RNA)
RNA: B1 RNA with U25G, C26G, C27U, A28U, G29A, A31G
DNA 1: CAATCTGAATTCCGGTCTCCC
DNA 2: TGGTGGCTACGACGGGATT
B12: CGUUCGG (DNA:RNA)
RNA: B5 RNA with A25C, A26G, A27U, G28U, C30G, U31G
DNA 1: CAATCTGAATTCCGGTCTCCC
DNA 2: TGGTGGCTACGACGGGATT
B13: GGGGUUC (DNA:RNA)
RNA: B5 RNA with A25G, A26G, A27G, C29U, C30U, U31C
DNA 1: CAATCTGAATTCCGGTCTCCC
DNA 2: TGGTGGCTACGACGGGATT
B14: CGGUUCG (DNA:RNA)
RNA: B5 RNA with A25C, A26G, A27G, G28U, C29U, U31G
DNA 1: CAATCTGAATTCCGGTCTCCC
DNA 2: TGGTGGCTACGACGGGATT
B15: GGUUCGG (DNA:RNA)
RNA: B5 RNA with A25G, A26G, A27U, G28U, C30G, U31G
DNA 1: CAATCTGAATTCCGGTCTCCC
DNA 2: TGGTGGCTACGACGGGATT
B16: GGGUUCG (DNA:RNA)
RNA: B5 RNA with A25G, A26G, A27G, G28U, C29U, U31G
DNA 1: CAATCTGAATTCCGGTCTCCC
DNA 2: TGGTGGCTACGACGGGATT
B17: GUAAAAU (DNA:RNA)
RNA: B5 RNA with A25G, A26U, G28A, C29A, C30A
DNA 1: CAATCTGAATTCCGGTCTCCC
DNA 2: TGGTGGCTACGACGGGATT
B18: GGCCGCA (DNA:RNA)
RNA: B1 RNA with U25G, C26G, A28C, U30C
DNA 1: CAATCTGAATTCCGGTCTCCC
DNA 2: TGGTGGCTACGACGGGATT
B19: CCUGUUG (DNA:RNA)
RNA: B1 RNA with U25C, C27U, A28G, G29U, A31G
DNA 1: CAATCTGAATTCCGGTCTCCC
DNA 2: TGGTGGCTACGACGGGATT
B20: AGGGCAC (DNA:RNA)
RNA: B5 RNA with A26G, A27G, C30A, U31C
DNA 1: CAATCTGAATTCCGGTCTCCC
DNA 2: TGGTGGCTACGACGGGATT

Positions count from the first letter of the chain named. In all, about 16,000 sequences were measured (“ka relative to ugcaugu”: median about 0.096, highest 2% from about 0.35 on). For the sample, the highest values were picked, then their nearest neighbours and some sequences at random.

This experiment concerns the target T1, RBFOX1 RRM RbFoxmut (Fox-RRM*). The experiment can be described thus: EMSA; HiTS-Eq, 1 nM pool, 10 min; buffer printed only for the single-RNA assays: 10 mM Tris pH 7.5, 150 mM NaCl, 3.4 mM EDTA, 0.001% NP-40, 30 C. Particulars: tags: His6 N-terminal (pET28a); label: 5' 32P. A digest of the protocol:
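These values rest on relative association constants, computed from read-count changes of each RNA species versus the control reaction and normalised to the cognate motif. Reads came from free RNA recovered by 8% native PAGE after purified RbFox RRM (wild type or mutant) at increasing concentrations was equilibrated for 10 min in 50 µL with 1 nM of a 5′-radiolabelled pool with 7 randomized nucleotides and DNA-annealed flanks.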
Background: A gel shift assay detects complexes by their altered migration in electrophoresis.
Take B1: the binding signal was 0.135 KA relative to UGCAUGU.

With B2, the binding signal is 0.0863 KA relative to UGCAUGU.

Consider B3, for which the binding signal is 0.55 KA relative to UGCAUGU.

As for B4, the binding signal is 0.1 KA relative to UGCAUGU.

For the molecule B5, the binding signal was 0.0705 KA relative to UGCAUGU.

On to B6, for which the binding signal was 0.0664 KA relative to UGCAUGU.

As to B7, the binding signal is 0.0873 KA relative to UGCAUGU.

On to B8, for which the binding signal is 0.0859 KA relative to UGCAUGU.

As to B9, the binding signal is 0.0874 KA relative to UGCAUGU.

For B10, the binding signal is 0.269 KA relative to UGCAUGU.

With B11, the binding signal was 0.585 KA relative to UGCAUGU.

Regarding B12, the binding signal was 0.115 KA relative to UGCAUGU.

For the molecule B13, the binding signal was 0.239 KA relative to UGCAUGU.

Take B14: the binding signal was 0.371 KA relative to UGCAUGU.

For the molecule B15, the binding signal is 0.126 KA relative to UGCAUGU.

In the case of B16, the binding signal was 0.4 KA relative to UGCAUGU.

With B17, the binding signal is 0.0936 KA relative to UGCAUGU.

As for B18, the binding signal is 0.107 KA relative to UGCAUGU.

B19: the binding signal is 0.136 KA relative to UGCAUGU.

For B20, the binding signal was 0.0707 KA relative to UGCAUGU.
